From PubChem
Ec RNAP inh – E. coli RNAP inhibitors, biochemical; DNA-directed RNA polymerase subunit beta (Escherichia coli (strain K12)), P0A8V2; 62,000 tested, 0.2% active; inhibition, %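 (tested at 10 µM)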; E. coli RNA polymerase, fluorescence transcription assay; in the data active means inhibition above about 20%;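 further: 0% = enzyme without compound and 100% = no enzyme blank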
Target sequence (P0A8V2 whole entry, looked up): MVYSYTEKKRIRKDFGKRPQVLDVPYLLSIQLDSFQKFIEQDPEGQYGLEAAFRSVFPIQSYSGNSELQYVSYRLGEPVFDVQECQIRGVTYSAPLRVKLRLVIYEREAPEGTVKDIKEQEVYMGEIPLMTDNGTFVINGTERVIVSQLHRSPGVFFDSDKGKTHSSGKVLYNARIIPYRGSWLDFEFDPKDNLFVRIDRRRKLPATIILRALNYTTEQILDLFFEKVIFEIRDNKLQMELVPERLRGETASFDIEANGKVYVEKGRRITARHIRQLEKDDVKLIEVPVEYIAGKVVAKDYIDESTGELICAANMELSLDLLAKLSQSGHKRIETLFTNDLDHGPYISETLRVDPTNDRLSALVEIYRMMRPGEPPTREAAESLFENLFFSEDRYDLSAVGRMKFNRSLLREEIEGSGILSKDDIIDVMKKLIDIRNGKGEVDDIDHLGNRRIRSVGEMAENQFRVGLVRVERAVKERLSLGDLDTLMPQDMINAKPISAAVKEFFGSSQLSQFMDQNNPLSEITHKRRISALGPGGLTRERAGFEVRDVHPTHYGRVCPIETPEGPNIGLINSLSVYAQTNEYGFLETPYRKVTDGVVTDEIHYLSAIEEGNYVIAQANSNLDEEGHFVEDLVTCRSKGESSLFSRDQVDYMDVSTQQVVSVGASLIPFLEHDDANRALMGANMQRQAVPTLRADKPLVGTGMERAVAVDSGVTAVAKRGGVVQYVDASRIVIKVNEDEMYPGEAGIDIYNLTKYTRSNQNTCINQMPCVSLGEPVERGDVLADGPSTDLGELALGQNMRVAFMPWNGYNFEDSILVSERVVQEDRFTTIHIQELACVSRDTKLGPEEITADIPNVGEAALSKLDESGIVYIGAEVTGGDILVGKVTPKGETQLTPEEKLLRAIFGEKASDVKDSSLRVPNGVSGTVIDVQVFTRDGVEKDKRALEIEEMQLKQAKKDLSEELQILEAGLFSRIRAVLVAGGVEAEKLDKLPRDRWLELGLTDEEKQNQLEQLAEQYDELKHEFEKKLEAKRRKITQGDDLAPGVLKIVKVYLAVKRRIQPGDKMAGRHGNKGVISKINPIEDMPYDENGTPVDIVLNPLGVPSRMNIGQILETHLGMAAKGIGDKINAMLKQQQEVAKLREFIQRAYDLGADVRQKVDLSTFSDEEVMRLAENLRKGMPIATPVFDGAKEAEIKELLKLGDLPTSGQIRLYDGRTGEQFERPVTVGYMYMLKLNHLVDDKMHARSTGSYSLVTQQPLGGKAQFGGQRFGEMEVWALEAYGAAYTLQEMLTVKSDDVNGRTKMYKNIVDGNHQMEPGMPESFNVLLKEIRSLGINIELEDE
BAP1 block – inhibitors of BAP1 deubiquitinase, primary screen, biochemical, Ub-AMC fluorescence, kinetic | recombinant BAP1, Ub-AMC hydrolysis fluorescence kinetic; hits give low values | calls only at 20 µM | 72,000 tested, 0.48% active | Ubiquitin carboxyl-terminal hydrolase BAP1 (Homo sapiens), Q92560;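 active means activity remaining at or below 50% of control, provided the compound also passes the data quality filters; inactive means the rest, including low values that fail the filters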;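 further: 100% = DMSO wells rate and 0% = substrate alone blank rate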
HER2 expr 66K – inhibitors of Her2 protein expression, primary screen, SKBR-3 cells, AlphaScreen, 66K library | Receptor tyrosine-protein kinase erbB-2 (Homo sapiens), P04626 | SKBR-3 HER2 protein level, 18-24 h; hits give low values | HER2 level % of control, % at 10 µM | 65,000 tested, 0.69% active | AID 645, 2007;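 active means HER2 level under 5% of the carrier-only control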;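 further: 100% = DMSO carrier and 0% = 500 nM PU-H71 HSP90 inhibitor; lower value means stronger loss of Her2 protein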
TNAP act mid DEA – human TNAP enzyme activators, primary screen, biochemical, luminescent, intermediate phosphate acceptor level | Alkaline phosphatase, tissue-nonspecific isozyme (Homo sapiens), P05186 | purified TNAP, CDP-star luminescence, 100 mM DEA, 30 min; hits give high values; scale: 0 levamisole-inhibited, 1 vehicle-only enzyme | activation factor at 20 µM | 64,000 tested, under 10 active;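 active means activation factor of at least 2 at 20 µM, relative to controls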
SK-BR-3 tox 24h – SK-BR-3 proliferation inhibitors, primary screen, cell-based, human, 24 h; SK-BR-3 viability, CellTiter-Glo ATP luminescence; hits give low values; viability, % at 10 µM; 41,000 tested, 0.47% active; AID 847, 2007;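 active means viability at or below the median of all test compounds minus 3 SD, in both replicates if run twice, cut at about 45% in these data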;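 further: 100% = median untreated cell wells and 0% = median positive control drug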
BAP1 inh conf – BAP1 deubiquitinase inhibitors, hit retest, confirmation, orthogonal assay, biochemical, Ub-ethyl ester substrate, HPLC readout; shares compounds with BAP1 block; purified BAP1, Ub-ethyl ester hydrolysis; hits give low values; % of control activity, % at 20 µM; 310 tested, 8% active; AID 753, 2007;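 active means percent of control activity at or below 60%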
The depositor's hits bear a star; i = inactive; . = no result shown; + = active, no number. Only some compounds are listed: those with a hit (about 1.4% of all), similar ones and a draw of the others.

SMILES	Ec RNAP inh	BAP1 block	HER2 expr 66K	TNAP act mid DEA	SK-BR-3 tox 24h	BAP1 inh conf
Cc1ccc2cc(CN(Cc3ccccc3)Cc3nnnn3C3CCCC3)c(=O)[nH]c2c1	-11.5	+	66.8	0.9	.	90.3
Cc1ccc(-c2cc(C(=O)N3CCC(C)CC3)c3ccccc3n2)cc1C	.	i	.	.	.	.
CCOC(=O)C1CCCN(c2ccc(NC(=O)c3snc4c(=O)[nH]cnc34)cc2)C1 (configuration not stated)	12.5	+	100.6	0.9	85.2	103.3
CC(c1ccccc1)C(CC(=O)O)C(=O)Nc1ccccc1I (configuration not stated)	.	i	.	.	.	.
CN(C)c1ccc(-c2nn3c(-c4ccc(Cl)cc4Cl)nnc3s2)cc1	7.0	+	51.1	0.9	93.3	105.5
COc1ccccc1NC(=O)Nc1c(C)n(C)n(-c2ccccc2)c1=O	3.3	+	95.2	1.1	113.7	124.7
COc1ccc(-n2c(SCC(=O)Nc3ccc4c(c3)OCO4)nc3c(c2=O)SCC3)cc1	-3.9	+	101.2	0.9	.	104.8
Cc1cc(C)n(-c2ccc(C(=O)OCC(=O)c3ccc(Br)s3)cc2)n1	-6.3	+	95.6	1	.	80.1
Cn1cnnc1SCC(=O)Nc1ccc2nc(SCc3ccccc3)sc2c1	-0.8	i	118.2	0.9	.	.
COC(=O)c1c(NC(=O)c2ccc(OC(C)C)cc2)sc2c1CCC(c1ccccc1)C2 (configuration not stated)	.	i	.	.	.	.
Cc1ccc(Cl)cc1N1CCN(C(c2cccnc2)c2nnnn2C2CCCCC2)CC1 (configuration not stated)	-7.6	i	68.7	0.9	84.0	.
CCc1ccc2[nH]c(=O)c(CN(Cc3ccc4c(c3)OCO4)Cc3nnnn3C3CCCC3)cc2c1	7.2	.	62.8	0.9	90.0	.
COC(=O)CSc1nc2ccccc2o1	4.5	.	61.8	1	97.4	.
O=C(CSc1nc2ccccc2o1)c1cccc([N+](=O)[O-])c1	.	i	.	.	.	.
O=C(Nc1ccc(F)cc1F)c1cc2n(n1)C(C(F)(F)F)C1CCCCC1N2 (configuration not stated)	-0.7	+	63.4	0.9	81.3	117.4
C=CCn1c(SCCCC)nc(O)cc1=O	-4.6	i	103.6	0.9	.	.
CC(C)Cn1cc(C(=O)N2CCN(c3ccccn3)CC2)c2c3ccccc3n(C)c2c1=O	1.7	+	90.0	0.9	73.2	142.8
COc1ccc2c(c1)c1nc(SCC(C)C)n(CCO)c(=O)c1n2C	5.3	+	80.3	1	.	117.4
O=C(O)Cn1cc(C(=O)c2cccs2)c2ccccc21	6.7	+	79.8	0.9	99.3	147.9
Cc1cccc(-n2c(=O)[nH]c3c(C(N)=O)nc(-c4ccccc4Cl)nc32)c1	-2.1	+	26.9	1	.	139.0
N#Cc1c(NC(=O)CN2CCN(S(=O)(=O)c3ccc4c(c3)OCCO4)CC2)sc2c1CCC2	5.6	+	93.6	0.9	81.0	104.4
Cc1ccc(-c2ccc(C(=O)C(F)(F)F)[nH]2)cc1	.	i	.	.	.	.
O=C(COc1ccc(-c2ccccc2)cc1)Nc1nccs1	.	i	.	.	.	.
O=C(c1ccco1)[C@@H]1[C@@H]2C(=O)N(c3ccc(F)cc3)C(=O)[C@@H]2C2c3ccccc3C=CN21 (some centres not stated)	9.4	i	110.6	0.9	102.4	.
O=C(CSc1nnc(-c2cc3ccccc3cc2O)n1Cc1ccco1)c1ccc(F)cc1	-1.1	+	84.3	0.9	100.7	77.5
SMILES	Ec RNAP inh	BAP1 block	HER2 expr 66K	TNAP act mid DEA	SK-BR-3 tox 24h	BAP1 inh conf
COc1cc(OC)nc(NC(=O)CSc2nc3ccccc3o2)n1	6.0	+	129.9	0.9	126.7	84.4
O=C1C2CC=CCC2C(=O)N1c1ccc(O)cc1 (configuration not stated)	.	i	.	.	.	.
O=C1c2ccccc2C(=O)N1C1C(=O)N(c2cccc(C(F)(F)F)c2)C1c1ccc(F)cc1 (configuration not stated)	.	i	.	.	.	.
O=C(CSc1nnc(-c2c[nH]c3ccccc23)o1)N1c2ccccc2CCc2ccccc21	0.1	+	88.3	1	103.8	93.7
CCOC(=O)C1=C(C)N=c2s/c(=C/c3ccco3)c(=O)n2C1c1cccc(OC)c1 (configuration not stated)	3.1	+	91.7	0.9	.	65.6
Cc1occc1-c1nnc(SCC(=O)c2ccc(F)cc2)n1Cc1ccco1	1.2	i	75.9	0.9	67.0	.
CCOC(=O)C1=C(C)N=c2s/c(=C\c3cccn3C)c(=O)n2C1c1cccc(OC)c1OC (configuration not stated)	9.8	i	72.9	0.9	.	.
Cc1sc(NC(=O)CSc2nnc(-c3ccccc3)o2)c(C#N)c1C	9.5	+	93.4	0.9	85.4	37.2*
CC(C)C(c1nnnn1Cc1ccccc1)N(Cc1ccco1)Cc1cccs1 (configuration not stated)	1.1	i	88.1	0.9	94.2	.
CCOc1ccc(CCNC(=O)Cn2c(-c3nonc3N)nc3ccccc32)cc1OCC	8.8	i	95.0	1	53.3	.
Cc1cc(C)cc(-n2nnnc2SCC(=O)Nc2cccc(NC(=O)c3ccco3)c2)c1	-2.3	i	80.0	0.9	74.7	.
O=C(CSc1nc2c(c(=O)n1-c1ccc(Cl)cc1)SCC2)Nc1ccc2c(c1)OCCO2	10.9	+	78.5	0.9	.	49.3*
CCc1cc2c(=O)c(-c3nc4ccccc4s3)c(C)oc2cc1OC(C)C(=O)OC (configuration not stated)	.	i	.	.	.	.
CCCOc1ccc(-c2csc(NC(=O)c3ccc(S(=O)(=O)N4CC(C)CC(C)C4)cc3)n2)cc1 (configuration not stated)	.	i	.	.	.	.
CCC(c1nnnn1C1CCCC1)N(Cc1cccs1)Cc1cc2cc(C)ccc2[nH]c1=O (configuration not stated)	7.0	+	43.4	0.9	.	76.4
CC1CCc2nc(NC(=O)c3cc(C(C)(C)C)nn3C)sc2C1 (configuration not stated)	6.0	+	95.3	0.9	93.8	122.8
Cc1ccc(S(=O)(=O)C2CS(=O)(=O)CC2S(=O)(=O)c2ccc(C)cc2)cc1 (configuration not stated)	.	i	.	.	.	.
O=C(c1ccc(Cl)cc1)c1coc2ccccc2c1=O	.	i	.	.	.	.
COC(=O)CSc1nc2ccc(NC(=O)CSc3nnnn3Cc3ccccc3)cc2s1	5.9	+	81.5	0.9	88.6	81.2
CCOC(=O)c1sc(NC(=O)c2noc3c2CCCC3)c(C(=O)OCC)c1C	6.2	+	80.2	0.8	.	i
